High-throughput results as filed in PubChem.
Shown is part of a subset that was picked to be rich in hits.
Apoferritin bind: candidate novel general anesthetic via apoferritin binding; 350,000 compounds, 0.074% hits; P02791; Potency, µM (top dose mostly 77.5 µM), without a hit: at the highest dose activity change, negative = displacement, actives largely listed as inhibitors; apoferritin/1-aminoanthracene competitive binding, fluorescence; AID 485281; note: potency is the fitted concentration of half-maximal effect; nearly all actives have a fitted effect of over 20% in size
Target sequence (P02791 2-175 limits assumed): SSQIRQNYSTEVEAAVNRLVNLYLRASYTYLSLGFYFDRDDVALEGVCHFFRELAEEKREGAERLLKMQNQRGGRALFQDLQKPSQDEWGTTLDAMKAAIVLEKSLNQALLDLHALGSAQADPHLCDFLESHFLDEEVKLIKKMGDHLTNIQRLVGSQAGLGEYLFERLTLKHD
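Horse-spleen apoferritin (10 uM) in 50% saturated 1-aminoanthracene in PBS was incubated 10 min at room temperature with compound. Fluorescence (ex 380, em 535 nm) was normalized to free and bound 1-AMA, with concentration-response fitted by a four-parameter Hill equation.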
Six1-Eya2 blk: Six1/Eya2 interaction inhibition; Q15475+O00167; AlphaScreen GST-Six1/His-Eya2 binding, biochemical; hits give low values; activity change, % (test concentration not listed); 360,000 compounds, 0.56% hits; AID 651725; in the data active = activity change below about -65%; inconclusive = mostly about -30% to -63%
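Compounds are tested against tagged Six1 and Eya2 proteins bridged by glutathione donor and nickel acceptor beads; after a one-hour incubation at 37 °C without light, AlphaScreen emission is recorded.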
Eya2 phos inh: blocks the phosphatase activity of human Eya2; O00167; recombinant Eya2, OMFP fluorescence dephosphorylation (OMFP is methylfluorescein phosphate); Potency, µM (highest dose often 76.9 µM), for the others: at the highest dose activity, negative = inhibition, hits mostly inhibitors; 330,000 compounds, 0.006% hits; AID 488837; note: potency is the fitted concentration of half-maximal effect
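Eya2 (0.2 uM) preincubated 10 min at ambient with compound, then OMFP substrate added at 50 uM; 10 min reaction in 50 mM HEPES pH 7.5, 50 mM NaCl, 5 uM MgCl2, 0.05% BSA, 1 mM DTT. Fluorescence read at Ex 485/Em 525 nm.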
GALK inhibitor: inhibitors of human galactokinase; 270,000 compounds, 0.007% hits; Potency, µM (highest dose often 57.5 µM), for inactives: at the top dose activity change, negative = inhibition, usual class: inhibitors; P51570; Purified GALK, Kinase-Glo residual ATP luminescence; note: potency is the fitted concentration of half-maximal effect
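Compounds were pin-transferred into ATP buffer (35 uM final), then GALK plus galactose (5 nM, 100 uM final) was added. After 1 h at room temperature, Kinase-Glo Plus was added and luminescence read after 10 min.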
KDM4E inh: JMJD2E (human) inhibition. 230,000 compounds, 1.6% hits. JMJD2E catalytic domain, FDH-coupled NADH fluorescence (FDH is formaldehyde dehydrogenase). AID 2147. Potency, µM (doses to about 57.1 µM), inactives show at the highest dose activity change, negative = inhibition, usual class: inhibitors. B2RXH2; active = well fitted inhibition curve with a large enough effect, not every such curve was filed as active; inconclusive = small, poorly fitted or top-dose-only effect, or another doubt; inactive = no such curve, though single readings can be large or run the other way;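 note: potency is the fitted concentration of half-maximal effect; 0% = wells with enzyme and -100% = buffer wells without enzyme; nearly all actives have a fitted effect of over 50% in size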
Target sequence (B2RXH2 1-337 limits assumed): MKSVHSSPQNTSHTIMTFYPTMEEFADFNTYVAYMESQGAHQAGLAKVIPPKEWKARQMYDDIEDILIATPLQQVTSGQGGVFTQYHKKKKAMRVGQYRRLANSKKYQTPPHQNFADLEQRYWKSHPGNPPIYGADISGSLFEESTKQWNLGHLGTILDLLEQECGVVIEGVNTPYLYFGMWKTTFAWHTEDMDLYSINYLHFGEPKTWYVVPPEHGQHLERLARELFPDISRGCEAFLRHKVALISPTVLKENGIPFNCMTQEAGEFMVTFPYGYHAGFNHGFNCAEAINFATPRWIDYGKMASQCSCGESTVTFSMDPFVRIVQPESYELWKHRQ
CtBP-E1A inh: CtBP/E1A binding inhibition | 340,000 compounds, 0.49% hits | AlphaScreen GST-E1A/His-CtBP binding, 1536-well; hits give low values | activity change, % (concentration not given with the values); in the data active = activity change below about -65%; inconclusive = mostly about -30% to -63%
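GST-E1A and His-tagged CtBP (125 nM each as 5X stock) were preincubated with pin-transferred compound for 2 h at 37 °C in the dark, then glutathione donor and nickel acceptor beads were added for 1 h before AlphaScreen reading.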
Numbers without * were called inactive; u = inconclusive; x = no result shown; ! = not confirmed by another sample; [ ] = remark or other dose. Unless noted, calls come from the whole dose curve; as a rule, active = well fitted curve in the direction sought with a large enough effect; inconclusive = small, poorly fitted or top-dose-only effect, or another doubt; inactive = no such curve, though single readings can be large; an effect the other way counts as inactive or inconclusive. Unless noted, % is set by controls: 0 for no effect and ±100 for the full control effect.

SMILES	Apoferritin bind	Six1-Eya2 blk	Eya2 phos inh	GALK inhibitor	KDM4E inh	CtBP-E1A inh
O=C(COc1ccccc1)NC1CCCCCCC1	45µM*	9	1%	-2%	x	3
COc1cccc(/C=N/NC(=O)C(=O)N/N=C/c2cccc(OC)c2O)c1O	-6%	u	1%	0%	u	u
COC(=O)[C@@H]1[C@H]2C[C@H]3c4[nH]c5ccccc5c4CCN3C[C@H]2CC[C@@H]1O	0%	x	x	x	x	x
Cc1cc(NC(=O)CSc2nc(-c3cccc(F)c3)nc3c2c(=O)n(C)c(=O)n3C)no1	-6%	x	x	x	x	x
COc1ccc(CCNc2nc(-c3ccccn3)cs2)cc1OC	7%	-79*	-2%	-2%	u	x
Cc1nn(CCCC(=O)NCc2ccccc2)c(=O)c2cc3sccc3n12	-7%	x	x	x	x	x
COc1cc2[nH]c(=S)nc(NCCc3ccc(C)cc3)c2cc1OC	-13%	u	3%	3%	u	-87*
Oc1ccc(CN2CCc3ccccc3C2)c2cccnc12	u	-94*	x	3%	u	-95*
O=C1C=CC(=O)c2c(O)c(N3CCN(CCOCCO)CC3)c(Br)c(O)c21	x	-69*	x	x	x	-26
COc1ccc(OC)c2[nH]c(C(=O)N/N=C/c3ccccc3O)cc12	-4%	-74*	-10%	5%	x	x
Cc1c(Cl)cccc1N=Cc1ccc([N+](=O)[O-])s1	u	-67*	4%	-1%	22µM*	u
CCOc1cc(/C=C2\C(=O)N(c3ccc(C(N)=O)cc3)N=C2C)ccc1OC(=O)c1cccs1	-24%	-7	1%	-5%	u	-2
CCN(CC)S(=O)(=O)c1ccc(N/N=C/c2ccc(O)cc2O)nc1	-16%	-94*	3%	2%	2%	-95*
CN(C)CCN(C(=O)CN1C(=O)c2ccccc2C1=O)c1nc2cc3c(cc2s1)OCO3	-19%	-13	-14%	-7%	x	4
O=C(NCc1ccccn1)C(=O)N/N=C/c1ccccc1O	1%	-73*	5%	-1%	6.3µM*	u
CCCCC/C=C\C[C@@H](O)/C=C/C=C/C=C/[C@@H](O)CCCC(=O)O	x	x	x	x	0%	x
O=C(N/N=C/c1ccccn1)c1cc(-c2ccncc2)nc2ccccc12	-13%	-72*	-2%	2%	u	-73*
CCC(=O)NC(c1ccc(C)cc1)c1cc(Cl)c2cccnc2c1O (stereo not given)	x	x	6%	x	x	x
CNc1ccc(Br)cc(C(=O)/C=C/c2cccc(OC)c2OC)c1=O	2%	2	3%	0%	28µM*	4
N#Cc1ccccc1OCC(=O)Nc1nc(-c2ccccn2)cs1	x	-83*	x	x	x	u
Cn1c(=O)c2c(nc(CN3CCN(c4ccccc4F)CC3)n2Cc2ccc(F)cc2)n(C)c1=O	-3%	x	x	x	x	x
O=C1c2ccccc2C(=O)c2c(O)ccc(O)c21	x	x	x	x	-15%	x
O=S(=O)(Nc1cccc2ncccc12)c1cccs1	-9%	-92*	8%	1%	-4%	-90*
COc1cc(/C=N/NC(=O)CSc2ccccn2)ccc1O	-3%	-8	-4%	2%	0%	4
CN(C)S(=O)(=O)c1cccc(NC(=O)CSc2cccc3cccnc23)c1	-6%	-91*	8%	1%	x	-91*
SMILES	Apoferritin bind	Six1-Eya2 blk	Eya2 phos inh	GALK inhibitor	KDM4E inh	CtBP-E1A inh
O=C(Nc1ccccc1C(=O)Nc1ccccc1C(=O)O)c1ccccc1	7%	-81*	-1%	-6%	x	-67*
COc1ccc(/C=N/Nc2nnc(C)n2N)cc1OC(C)=O	-6%	3	4%	-1%	x	-5
Cc1ccc(N=Nc2ccc(O)c3ncccc23)cc1	-10%	u	-2%	2%	-3%	-23
COc1ccc2[nH]c(O)c(N=O)c2c1	2%	0	7%	x	-10%	8
CCc1ccc(NC(=O)C2CCCN(S(=O)(=O)c3cccc4cccnc34)C2)cc1 (stereo not given)	-23%	x	x	x	x	x
Nc1ccc(O)c2c1C(=O)c1ccccc1C2=O	-14%	-85*	-13%	x	-1%	-86*
O=C(CCC(=O)c1cccs1)OCC(=O)c1ccc(F)cc1	x	11	1%	x	x	9
O=c1c2cnn(-c3ccc(Cl)cc3)c2ncn1Cc1ccc(Cl)cc1Cl	-2%	x	x	x	x	x
Cc1ccccc1Nc1c(-c2ccccn2)nc2ccccn12	u	-91*	-11%	0%	u	x
CCOC(=O)c1c2c3c(cccc3[nH]c1=O)C(=O)c1ccccc1-2	-5%	u	1%	4%	6%	u
CN1CCN(c2cc(-c3ccc(N(C)C)cc3)ncn2)CC1	-8%	x	x	x	u	x
O=C(Nc1cnn(Cc2ccccc2)c1)NC12CC3CC(CC(C3)C1)C2	16µM*	-1	-18%	0%	7%	4
C=CCC(C)(O)c1ccccc1 (stereo not given)	x	x	x	x	5%	x
Nc1nc(N)c2sc3nc4c(cc3c2n1)CCC4	-3%	-76*	-31%	-2%	u	-84*
CCCCC/C=C\C/C=C\CCCCCCCCCC(=O)NCCCC(=O)O	x	x	x	x	-4%	x
CCCCC(=O)NC(c1ccccc1OC)c1ccc2cccnc2c1O (stereo not given)	-6%	-76*	1%	-2%	u	-92*
COc1ccc(N2CCN(C3CCCN(S(=O)(=O)c4ccccc4)C3)CC2)cc1 (stereo not given)	-2%	-11	-5%	5%	x	-18
CCOc1ccc(C(=O)c2cccs2)cc1	-21%	33	2%	10%	-1%	7
Cn1cc(/C=N/NC(N)=S)c2ccccc21	8%	-11	-2%	-2%	-20%	0
Cc1ccc(O)c(N=Cc2cc(Cc3ccccc3)cc([N+](=O)[O-])c2O)c1	u	-21	u	0%	28µM*	-3
CC(=O)Nc1c([N+](=O)[O-])cc2[nH]c(=O)[nH]c2c1[N+](=O)[O-]	-8%	-13	3%	-1%	25µM*	x
Cc1cccc(NC(=O)CCS(=O)(=O)c2ccc3c(c2)n(C)c(=O)c(=O)n3C)c1C	0%	x	x	x	x	x
